From PubChem
In the library only some 3.9% were active in any assay of this set; here they are far more common.
MITF TRPM1 HTS: increases MITF-driven TRPM1 promoter luciferase signal; SK-MEL-5 TRPM1-promoter luciferase, 24 h; % of positive control, neutral wells = 0; activation, % at 12.5 µM; hit rate 0.75% among 300,000;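 active = mean activation of at least 80% with every replicate also reaching 80%; inconclusive = mean reaches 80% but some replicate falls short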;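 note: 0% = neutral control wells and 100% = parthenolide positive control wells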
Wnt act: Wnt/beta-catenin pathway activation; Wnt/beta-catenin reporter cell assay, activator, plate reader; activation, % at 9.35 µM; hit rate 1.2% among 300,000; AID 743398; in the data active = activation above about 30%, passing the limit was not always enough; inconclusive = no clear call, values can overlap the other calls;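 note: 0% = neutral control wells and 100% = positive control wells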
HSF1 activator: increases HSF-1 driven luciferase reporter signal. NIH3T3-HGL HSF-1 luciferase reporter, MG132, 8 h; 100% = twice DMSO control signal. activation, % at 9 µM. hit rate 1.7% among 300,000;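 active = mean replicate activation of at least 50% with a set share of replicates each reaching 50%; inconclusive = only one of those two conditions met; inactive = mean below 50% and too few replicates reaching it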;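 note: 0% = median of the neutral control wells and 100% = twice that signal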
esBAF inh: blocks esBAF chromatin remodeling in mouse ES cells | Bmi1-luciferase knock-in reporter, 24 h; 100% = twice the neutral-well signal | reporter increase, % at 12.5 µM | hit rate 2% among 350,000 | AID 602393; in the data active = activation above about 40%; inconclusive = no clear call, values can overlap the other calls;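 note: 0% = median of the plate's neutral control wells and 100% = double that signal; a rise in the Bmi1 reporter signal indicates esBAF inhibition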
HSF1 inhib: HSF1 inhibition; NIH3T3-HGL HSE-luciferase, MG132-induced, luminescence 8 h; active compounds read low; activity change, negative = inhibition, % at 7.5 µM (by protocol); hit rate 0.77% among 300,000; AID 2098;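 active = more than half of replicate wells show activity change below -50%, luminescence cut by over half; inconclusive = some wells, but at most half, below -50%; inactive = no replicate well below -50%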;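 note: luciferase reports HSF-1 transcriptional activity via heat shock element; 0% = median of DMSO wells and -100% = zero luminescence signal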
* marks the source's active call; other numbers are inactive results; u = inconclusive; x = no result given.

SMILES	MITF TRPM1 HTS	Wnt act	HSF1 activator	esBAF inh	HSF1 inhib
CN(C)c1ccc(N=c2sc3ccccc3n2C)cc1	51.3	51.4*	109.5*	81.9*	70.5
CCOC(=O)c1sc(=NC(=O)c2ccc(OC)c(OC)c2)n(C)c1C	68.1	12.5	-9.3	38.2	-6.3
CO[C@@H]1CN(C)C(=O)c2ccc(NC(=O)Nc3cccc(Cl)c3)cc2OC[C@@H](C)N(C(=O)Nc2c(C)noc2C)C[C@H]1C	x	x	x	6.7	x
C[C@@H]1CCCCO[C@H](CN(C)Cc2ccc(C(=O)O)cc2)[C@@H](C)CN([C@@H](C)CO)C(=O)c2cc(NC(=O)Nc3cccc4ccccc34)ccc2O1	x	x	x	1.5	x
CCN1C(=O)/C(=C/C=C2/Sc3ccccc3N2CCO)SC1=S	-12.8	32.4*	2.1	-7.6	-1.7
OC[C@H]1O[C@H](c2nc(-c3nc(-c4cccs4)no3)cs2)C[C@@H]1O	x	9.7	x	-25.3	x
Cc1ccc2nc(-c3ccc4c(c3)NC(=O)CO4)cn2c1	68.4	-1.4	64.4*	x	33.0
COc1cc(/C=N/Nc2cc(C)nc(N)n2)ccc1O	30.9	9.0	7.7	32.1	4.0
CCOC(=O)c1sc(Nc2ccc(Br)cc2)nc1C	51.4	28.5	32.4	x	8.8
Cc1ccsc1/C=C1\SC(N)=NC1=O	4.6	x	23.0	x	2.7
O=C(O)COc1ccccc1/C=N/NC(=O)CSc1nc2ccccc2s1	9.6	3.5	-19.0	x	4.1
C[C@@H]1CN([C@@H](C)CO)C(=O)c2cc(NC(=O)C3CC3)ccc2O[C@@H]1CN(C)S(=O)(=O)c1cn(C)cn1	x	x	x	0.6	x
Clc1ccc(Nc2ncnc3c2cnn3-c2ccccc2)cc1	x	12.8	36.8	84.8*	13.3
Cc1ccc2[nH]c(=O)cc(C(=O)OCC(=O)c3ccccc3)c2c1	-7.3	-7.5	2.4	x	-5.7
CCc1ccc(Nc2ncnc3nc[nH]c23)cc1	96.4*	46.8*	29.7	8.3	8.9
Clc1ccc(-n2ncc3c(NCc4cccnc4)ncnc32)cc1Cl	10.1	20.7	-7.4	65.1*	-14.4
O=C(/C=C/c1ccc2c(c1)OCCCO2)c1ccccc1O	51.2	14.5	12.3	x	16.1
O=C(NCCCN1CCC(Cc2ccccc2)CC1)C1CC(=O)N(C2CCCC2)C1 (stereo unspecified)	x	-2.4	-70.5	-3.7	-62.0*
O=C(CCC(=O)c1cccs1)OCC(=O)c1ccc(F)cc1	1.0	-3.1	x	-6.2	x
Cc1nn(C)cc1NC(=O)C[C@@H]1CC[C@H]2[C@H](COc3ccc(NC(=O)c4cccc(F)c4)cc3C(=O)N2C)O1	x	x	x	-2.1	x
COCc1cc(C)nc2sc(C(=O)Nc3ccc(C(=O)OC)cc3)c(N)c12	x	0.5	4.8	15.3	-4.1
C[C@H](CO)N1C[C@H](C)[C@@H](CN(C)S(=O)(=O)c2ccc(F)cc2)Oc2ccc(NC(=O)Nc3ccc(F)cc3)cc2CC1=O	x	x	x	5.6	x
CCc1ccc(Nc2ncc3c(n2)CC(C)(C)CC3=O)cc1	102.5*	57.2*	42.5	x	24.1
COc1ccc(CNC(=O)c2cnc3scc(C)n3c2=O)cc1	11.3	1.0	-78.2	-2.4	-70.4*
O=C(O)c1ccc(/C=N/Nc2ccc(C(F)(F)F)cn2)cc1	46.5	18.8	52.5*	x	19.7
SMILES	MITF TRPM1 HTS	Wnt act	HSF1 activator	esBAF inh	HSF1 inhib
O=C(CC1CS(=O)(=O)CC1CC(=O)Nc1ccc2c(c1)OCCO2)Nc1ccc2c(c1)OCCO2 (stereo unspecified)	-18.1	-3.7	-86.2	-23.2	-82.3*
CCC(=O)N(C)C[C@H]1Oc2cc(-c3ccccc3OC)ccc2S(=O)(=O)N([C@H](C)CO)C[C@@H]1C	x	x	x	1.9	x
c1ccc(CCSc2nccn2-c2ccccc2)cc1	x	24.0	57.7*	29.9	36.3
C[C@@H]1CN([C@@H](C)CO)C(=O)c2c(c3ccccc3n2C)-c2ccccc2CO[C@H]1CN(C)S(=O)(=O)c1ccccc1F	x	x	x	1.6	x
Cc1cccc(NC(=S)N/N=C/C(C)c2ccccc2)c1C (stereo unspecified)	-4.1	33.8*	22.8	x	-1.0
Cc1cc(-c2n[nH]c(=S)n2/N=C/C(Cl)=C/c2ccccc2)n[nH]1	-0.9	16.4	49.5	x	12.8
CC(=O)c1ccc(N2CCN(C(=O)c3n[nH]c4ccccc34)CC2)cc1	-6.5	-0.1	56.0*	x	24.9
O=C(NCC1CCCO1)c1cc2ccccc2o1 (stereo unspecified)	35.9	3.9	4.7	43.7*	10.3
Cc1ccc(NC(=O)c2cc(-c3cccs3)on2)cc1C	99.2*	38.7*	26.7	51.7*	19.3
Cc1ccc(-c2csc(NC(=O)c3c(C)noc3C)n2)cc1	45.9	23.7	x	33.9	x
C[C@H]1CN([C@@H](C)CO)C(=O)c2cc(-c3ccc(C#N)cc3)cnc2O[C@@H]1CN(C)C(=O)Nc1ccc(C(F)(F)F)cc1	x	x	x	-7.3	x
Cc1ccc(/C=C2\Sc3ccccc3C2=O)s1	6.5	72.4*	30.3	26.5	-2.1
CC1CCc2c(C(=O)Nc3nccs3)csc2C1 (stereo unspecified)	74.8	21.2	26.9	57.7*	9.0
O=C(Nc1ccc(N2CCN(C(=O)c3ccccc3)CC2)c(Cl)c1)c1ccc(Br)o1	-6.2	-3.9	-10.3	0.9	-8.4
CN1CCN(/N=C/c2ccc(Br)cc2)CC1	94.7*	6.9	4.3	39.5	3.1
COc1ccc(NC(=O)Nc2ccc3c(c2)C(=O)N([C@@H](C)CO)C[C@@H](C)[C@H](CN(C)Cc2ccc(Cl)c(Cl)c2)OCCCC[C@@H](C)O3)cc1	x	x	x	3.1	x
Cc1cccc(NC(=O)Nc2cc(C)cc(C)n2)c1	78.4	x	53.3*	16.7	19.4
C[C@@H]1CN([C@H](C)CO)C(=O)c2cc(NC(=O)CCCCCC(=O)Nc3ccccc3N)ccc2O[C@@H]1CN(C)C(=O)Nc1ccc2c(c1)OCO2	x	x	x	-3.1	x
CCOC(=O)/C=C/C(=O)Nc1ccc(S(=O)(=O)N(C)c2ccccc2)cc1	-6.9	-7.1	67.4*	x	43.7
CCOc1ccccc1Nc1nc(-c2cccnc2)cs1	23.7	-0.3	7.3	10.8	-0.8
COc1cccc(NC(=O)N[C@H]2CC[C@H](CC(=O)N3CCN(C)CC3)O[C@@H]2CO)c1	x	x	x	-6.6	x
CC(C)NC(=O)N(C)C[C@@H]1Oc2c(NC(=O)c3ccc(-c4nccs4)cc3)cccc2C(=O)N([C@H](C)CO)C[C@@H]1C	x	x	x	-3.3	x
C[C@@H]1CCCCO[C@@H](CN(C)C(=O)Nc2ccc(C(F)(F)F)cc2)[C@H](C)CN([C@@H](C)CO)C(=O)c2cc(NC(=O)Nc3cccc4ccccc34)ccc2O1	x	x	x	5.7	x
Cc1cc(C)c(C)c(S(=O)(=O)NCc2ccco2)c1C	x	x	78.4*	x	46.5
CCOC(=O)c1sc(=NC(=O)c2ccccc2)n(C)c1C	67.9	43.6*	61.3*	71.4*	13.8
